Bioassay records: PubChem, National Center for Advancing Translational Sciences (NCATS)
An excerpt weighted towards active compounds, which were near 2.2% of everything screened.
Abeta rescue: compounds reversing amyloid beta toxicity in yeast; 410,000 tested, 0.063% active; Potency, µM (titrated, usually from 46.1 µM), usual class: activators; AID 1347071; yeast expressing A-beta42, growth rescue, OD600, 48 h; response scale: 0% DMSO, 100% iron-clioquinol control; further: nearly all actives have a fitted effect of over 55% in size
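Growth rescue measured by 600 nm absorbance after 48 h yeast culture at 30 C with compound. Values normalized between DMSO and an equimolar ferric chloride plus clioquinol control.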
FUS suppressor: suppressors of FUS proteinopathy in yeast. S. cerevisiae FUS-expressing, growth rescue, OD600, 24 h. Potency, µM (top dose mostly 76.6 µM), hits mostly activators. 390,000 tested, 0.24% active. AID 1347120; further: nearly all actives have a fitted effect of over 55% in size
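Quantitative HTS measuring growth restoration of FUS-toxic yeast. Galactose-induced cells (OD 0.005) were exposed 24hr at 30C to compounds at several concentrations, then absorbance at 600 nm was recorded.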
Mito fusion act: inhibitors of mitochondrial division or activators of mitochondrial fusion. S. cerevisiae fusion-defective mutant growth rescue, CellTiterGlo 48 h. 320,000 tested, 0.23% active. Potency, µM (doses to about 46.1 µM), hits mostly activators. AID 485298; further: nearly all actives have a fitted effect of over 45% in size
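Compounds are tested for their ability to restore growth of mitochondrial fusion-defective yeast strains at non-permissive 37C in YPEG medium over 48 hours. Viability is quantified by luciferase luminescence.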
aSyn yeast inh: inhibitors of alpha-synuclein toxicity in yeast. Yeast expressing alpha-synuclein, growth rescue, BacTiter-Glo, 24 h. Potency, µM (doses to about 46.1 µM), usual class: activators. 370,000 tested, 0.14% active. AID 652106; further: nearly all actives have a fitted effect of over 65% in size
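Screening used galactose-induced yeast with toxic alpha-synuclein levels, exposed to compound for 24 hr at 30 deg C. Cell growth, read with BacTiter-Glo luminescence, gave the measured signal.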
TDP-43 yeast inh: TDP-43 toxicity inhibition in yeast | TDP-43 expressing yeast growth rescue, BacTiter-Glo, 24 h | Potency, µM (titrated, usually from 46.1 µM), most hits filed as activators | 410,000 tested, 1.8% active | AID 652104; further: nearly all actives have a fitted effect of over 50% in size
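Galactose-induced TDP-43 yeast, OD600=0.02, compound pinned; 24 hr, 30 deg C; BacTiter-Glo luminescence for growth. Inhibitors of TDP-43 toxicity read as activators.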
Of the large screens only hits and unclear results are named; the others gave an inactive call. The call rests on the fitted dose curve; in most records, active means well fitted curve in the direction sought with a large enough effect; inconclusive means small, poorly fitted or top-dose-only effect, or another doubt; inactive means no such curve, though single readings can be large; an effect the other way counts as inactive or inconclusive.

COc1ccc(OC)c(-c2noc(N3CCN(c4ccc(Cl)cc4)CC3)n2)c1	TDP-43 yeast inh 11.2µM (no result: Mito fusion act, aSyn yeast inh)
CCc1cc2c(cc3c(=O)n(CC(=O)NC4CCCCC4)ncn32)s1	none (no result: Mito fusion act, aSyn yeast inh)
CCOC(=O)C1CCN(C(=O)c2oc3ccc4c(c3c2C)C(O)CC2(CCCCC2)O4)CC1 (configuration not stated)	FUS suppressor inconclusive, TDP-43 yeast inh 25µM
CCOC(=O)C1=C(C)NC(C)=C(C(=O)OCC)C1c1ccc(O)cc1	none
COc1ccc(C(=O)N/C(=C\c2cn(S(=O)(=O)N(C)C)c3ccccc23)C(=O)N2CCN(C)CC2)cc1OC	none (no result: Mito fusion act)
Cc1ccc(-c2c(C(=O)Nc3ccc(F)c(F)c3)oc(=O)c3ccccc23)cc1	none (no result: Mito fusion act, aSyn yeast inh)
S=C(Nc1ccccc1)N1CCc2ccccc21	Abeta rescue inconclusive, TDP-43 yeast inh 13µM
COc1ccccc1C(=O)NS(=O)(=O)c1ccc(C)cc1	aSyn yeast inh inconclusive, TDP-43 yeast inh 18µM (no result: Mito fusion act)
C=C1CCC2C(C)(C)[C@H](O)CC[C@@]2(C)[C@@H]1COc1cc(=O)oc2ccccc12 (some centres not stated)	FUS suppressor 35.5µM, Mito fusion act 14.1µM
CC(=O)c1cccc(NC(=O)C(Cc2ccccc2)NS(=O)(=O)c2ccc(Br)s2)c1 (configuration not stated)	none (no result: Mito fusion act, aSyn yeast inh)
CC(C)c1ccc(NC(=O)C2(C)Cc3ccccc3C(=O)O2)cc1 (configuration not stated)	TDP-43 yeast inh inconclusive (no result: Mito fusion act, aSyn yeast inh)
c1ccc(-c2ccnc3nc(N4CCN(c5ccccc5)CC4)nn23)cc1	TDP-43 yeast inh 13µM
O=C(Nc1nc(-c2ccccn2)cs1)c1ccco1	Abeta rescue inconclusive, aSyn yeast inh 18µM
CCN(CC)c1ccc(/C=C/c2c(C)cnc3ccccc23)cc1	none (no result: Abeta rescue, FUS suppressor, Mito fusion act, TDP-43 yeast inh)
COc1ccc(C(=O)c2sc(Nc3ccccc3)nc2C)cc1	TDP-43 yeast inh 25.1µM
CCOc1nc(-c2ccccc2)c2cc(C)ccc2n1	none
COc1ccc(CCNc2nc(SCc3ccc(F)cc3)nc3ccccc23)cc1OC	none (no result: Mito fusion act, aSyn yeast inh)
CC(c1ccccc1)n1c(-c2cccs2)nc2c(c(=O)c3ccccc3n2C)c1=O (configuration not stated)	Mito fusion act 22µM
COc1ccccc1CCNC(=O)Cn1ccc2cc(S(=O)(=O)N3CCCCCC3)ccc21	none (no result: Mito fusion act, aSyn yeast inh)
Cc1ccc(Nc2nc(Nc3ccc(C)c(C)c3)nc(N3CCOCC3)n2)cc1C	none (no result: Mito fusion act, aSyn yeast inh)
CCc1ccc(-c2nc(CN3CCC(C(=O)NCc4ccc(F)cc4)CC3)c(C)o2)cc1	TDP-43 yeast inh 2µM (no result: aSyn yeast inh)
OC(c1ccc(F)c(F)c1)c1nc(-c2ccc3c(c2)OCO3)cs1 (configuration not stated)	aSyn yeast inh inconclusive, TDP-43 yeast inh 22µM (no result: Mito fusion act)
COc1ccc(OC)c(-c2cc(C(=O)N3CCc4ccccc4C3)no2)c1	none
Cc1cccc(CSc2cccc3cccnc23)c1	TDP-43 yeast inh 18µM
COc1cc2c(c3oc(-c4ccccc4)cc(=O)c13)C=CC(C)(C)O2	FUS suppressor inconclusive, TDP-43 yeast inh inconclusive
O=C(c1ccoc1)N1CCN(c2cc(-c3ccccc3)nc3cc(-c4ccccc4)nn23)CC1	TDP-43 yeast inh 18µM (no result: Mito fusion act)
CC1CCN(S(=O)(=O)c2ccc3c(ccn3CC(=O)NCc3ccc(N(C)C)cc3)c2)CC1	none (no result: Mito fusion act, aSyn yeast inh)
C=Cc1ccc(Cn2c(C(=O)O)c(CNCc3cccs3)c3ccc(C)cc32)cc1	FUS suppressor inconclusive (no result: Mito fusion act, aSyn yeast inh)
COc1ccc(-c2coc3c(C(=O)NC4CCCCC4)cccc23)c(C)c1	none (no result: Mito fusion act)
Cc1ccc(-c2cc(-c3ccccc3Cl)[nH]n2)c(O)c1	none
Cc1ccc(NC(=O)C2CCCN2S(=O)(=O)c2cccc3nsnc23)c(Br)c1 (configuration not stated)	TDP-43 yeast inh 20µM (no result: Mito fusion act, aSyn yeast inh)
O=C(Nc1ccc(F)c(F)c1)c1cc(S(=O)(=O)NC2CCCCCC2)ccc1F	TDP-43 yeast inh inconclusive (no result: Mito fusion act, aSyn yeast inh)
C/C(=N\NC(=S)NCc1ccccc1)c1ccco1	Abeta rescue 11.2µM, TDP-43 yeast inh inconclusive
COc1ccc(-n2cnc3cc(C(=O)NC4CCCCCC4)ccc32)cc1	TDP-43 yeast inh 35.5µM (no result: Mito fusion act, aSyn yeast inh)
Cc1cc(N/N=C/c2ccc(O)c(C)c2O)nc(-c2ccccc2O)n1	TDP-43 yeast inh 10µM
O=c1c(Cl)c(N/N=C/c2ccc(Cl)cc2)cnn1-c1ccccc1	Mito fusion act 8.9µM
Cn1c(=O)c2c(nc(Oc3cccc(Br)c3)n2C)n(C)c1=O	Abeta rescue inconclusive, TDP-43 yeast inh 12.6µM
CCc1ccc(-c2nc3cc(NC(=O)c4ccc(C)c(C)c4)ccc3o2)cc1	none (no result: Mito fusion act, aSyn yeast inh)
Cc1cc(C)c(S(=O)(=O)NC2CC3CCC2C3)c(C)c1 (configuration not stated)	TDP-43 yeast inh 13µM
CCc1ccccc1NS(=O)(=O)c1ccc(-c2coc(C)n2)cc1	TDP-43 yeast inh 12.6µM (no result: Mito fusion act)
Cc1ccc(S(=O)(=O)N2C[C@H]3[C@H]4C(=O)N(Cc5ccccc5)C(=O)[C@H]4CC(=O)[C@H]3[C@@H]2c2ccccc2Cl)cc1	none (no result: Mito fusion act)
CC[C@@H](CCCCCC#N)CCC(=O)N(c1ccccc1)c1ccccc1	none (no result: Abeta rescue, Mito fusion act, aSyn yeast inh, TDP-43 yeast inh)
O=C(NCc1ccco1)c1cc([N+](=O)[O-])ccc1N1CCCCC1	TDP-43 yeast inh 14.1µM
Cc1ccc(C)c(Cn2nnc(C(=O)NCc3ccc(Cl)cc3Cl)c2N)c1	none (no result: Mito fusion act, aSyn yeast inh)
